Rows were chosen to be rich in hits. Some 0.4% of all compounds tested hit in one or more screens of this group.
EPAC1 agonist: EPAC1 (human) agonism; O95398; EPAC1 agonist qHTS, biochemical assay; response scale: 100% = response to 6.5 mM cAMP; Potency, µM (doses to about 154 µM), for inactives: at the top dose activation, most hits filed as activators; 0.073% of 360,000 active; AID 720707; also: nearly all actives have a fitted effect of over 60% in size
Target sequence (O95398 whole entry, looked up): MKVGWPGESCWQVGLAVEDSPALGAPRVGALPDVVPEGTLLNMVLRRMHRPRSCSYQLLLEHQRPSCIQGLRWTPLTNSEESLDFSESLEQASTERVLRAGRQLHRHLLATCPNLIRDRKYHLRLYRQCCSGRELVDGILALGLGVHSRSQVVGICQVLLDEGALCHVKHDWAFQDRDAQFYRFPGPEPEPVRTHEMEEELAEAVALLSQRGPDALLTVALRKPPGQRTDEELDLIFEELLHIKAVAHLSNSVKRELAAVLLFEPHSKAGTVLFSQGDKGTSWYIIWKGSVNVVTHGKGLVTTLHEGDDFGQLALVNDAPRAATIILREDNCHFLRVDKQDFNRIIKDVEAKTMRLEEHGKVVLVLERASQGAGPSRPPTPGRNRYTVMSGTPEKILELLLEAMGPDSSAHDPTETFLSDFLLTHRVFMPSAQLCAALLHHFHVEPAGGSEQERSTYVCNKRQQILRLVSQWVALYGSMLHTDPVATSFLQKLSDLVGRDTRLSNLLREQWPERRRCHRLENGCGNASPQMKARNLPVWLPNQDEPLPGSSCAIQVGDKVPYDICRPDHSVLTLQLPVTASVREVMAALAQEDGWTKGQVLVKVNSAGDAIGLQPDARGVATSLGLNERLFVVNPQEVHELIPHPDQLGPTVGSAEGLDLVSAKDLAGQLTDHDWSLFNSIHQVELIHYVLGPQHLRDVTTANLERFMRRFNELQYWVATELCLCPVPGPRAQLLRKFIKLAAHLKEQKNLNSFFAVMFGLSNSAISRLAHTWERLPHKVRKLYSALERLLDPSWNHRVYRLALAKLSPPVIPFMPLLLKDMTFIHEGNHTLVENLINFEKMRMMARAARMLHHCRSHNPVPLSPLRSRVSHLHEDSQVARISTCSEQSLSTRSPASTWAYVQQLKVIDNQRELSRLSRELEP
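EPAC1 100 nM, Rap1B–BODIPY-GDP 250 nM, unlabeled GDP 50 uM; compound titration; 5 min RT; kinetic read ex480/em540 at 5-min intervals ×30 min; data normalized to 6.5 mM cAMP agonist control.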
EPAC2 antag: antagonists of human EPAC2; Q8WZA2; EPAC2 GEF exchange of Rap1B-BODIPY-GDP, fluorescence; Potency, µM (doses to about 114 µM), for inactives: at the top dose activity, negative = inhibition, hits mostly inhibitors; 0.18% of 360,000 active; AID 720708; also: % is scaled to controls: 0 for no effect and ±100 for the full control effect; nearly all actives have a fitted effect of over 45% in size
EPAC2 ag: agonists of human EPAC2 (RAPGEF4); Q8WZA2; EPAC2 activation, biochemical qHTS; response scale: 100% = 6.5 mM cAMP response; Potency, µM (series often up to 154 µM), inactives show top-dose activation, most hits filed as activators; 0.079% of 360,000 active; also: nearly all actives have a fitted effect of over 50% in size
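Setup: EPAC2 100 nM, labeled Rap1B complex 250 nM, free GDP 50 uM. Compound titrations pinned in, brief spin, 5 min room temperature incubation. Kinetic fluorescence read over 30 min, normalized to 6.5 mM cAMP.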
B2AR arrestin: recruits beta-arrestin to the human beta2-adrenergic receptor. P07550. 0.02% of 330,000 active. Potency, µM (top dose mostly 46.1 µM), without a hit: top-dose activation, most hits filed as activators. beta-arrestin recruitment to beta2AR, cell-based reporter. AID 492947;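 also: 0% = DMSO controls and full agonism = EC100 isoproterenol or metaproterenol; nearly all actives have a fitted effect of over 65% in size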
EPAC1 antag: EPAC1 (human) antagonism | 0.14% of 360,000 active | Potency, µM (doses to about 115 µM), inactives show at the highest dose activity change, negative = inhibition, most hits filed as inhibitors | EPAC1 GEF assay, Rap1b-BODIPY-GDP exchange fluorescence | O95398 | AID 720709;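 also: plate controls were vehicle for no effect and positive control for full effect; nearly all actives have a fitted effect of over 50% in size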
An asterisk follows results filed as active. Calls follow the shape of the dose curve; as a rule, active = well fitted curve in the direction sought with a large enough effect; inconclusive = small, poorly fitted or top-dose-only effect, or another doubt; inactive = no such curve, though single readings can be large; an effect the other way counts as inactive or inconclusive. Potency is read from the fitted curve at half-maximal effect.

For Cc1cc(N2CCOCC2)n2ncc(-c3ccccc3Cl)c2n1 the results were EPAC1 agonist 7.4%, EPAC2 antag -27.7%, EPAC2 ag 11.3%, B2AR arrestin -1.0% and EPAC1 antag -23.1%.
O=C(NCc1ccccn1)c1[nH]c(C(F)(F)F)nc1-c1ccccc1 was read as EPAC1 agonist 4.7%, EPAC2 antag 1.5%, EPAC2 ag 7.6% and EPAC1 antag 1.4%.
For O=C(C1CCN(S(=O)(=O)c2ccc(Cl)c(C(F)(F)F)c2)CC1)N1CCC1 the results were EPAC1 agonist -10.8%, EPAC2 antag -9.3%, EPAC2 ag -2.4%, B2AR arrestin -0.2% and EPAC1 antag 2.8%.
CN1CCN(c2nc(-c3cccs3)cs2)CC1 was read as EPAC1 agonist 7.3%, EPAC2 antag -4.7%, EPAC2 ag 1.4%, B2AR arrestin -0.7% and EPAC1 antag -4.0%.
For CCCCCCc1cc2cc(C(=O)NC)c(=N)oc2cc1O the results were EPAC1 agonist 9.6%, EPAC2 antag 15.7%, EPAC2 ag 100µM*, B2AR arrestin -0.8% and EPAC1 antag 3.6%.
For C#CCOCCOCCOCCNc1nc(N2CCN(C(=O)CCCCCCCCCCNC(=O)[C@H](CCCCN)n3cc(C)nn3)CC2)nc(N2CCN(C(=O)CCCCCCCCCCNC(=O)[C@H](CCCN=C(N)N)n3cc(C[C@@H](C)CC)nn3)CC2)n1 the results were EPAC1 agonist 5.2%, EPAC2 antag -20.9%, EPAC2 ag 18.8%, B2AR arrestin 0.0% and EPAC1 antag 50.1µM*.
Screening O=[N+]([O-])c1cc([N+](=O)[O-])c2oc(-c3ccccc3)c(Br)c2c1O returned EPAC1 agonist 5.5%, EPAC2 antag 20µM*, EPAC2 ag -6.8%, B2AR arrestin -1.8% and EPAC1 antag 25.1µM*.
For COc1cc(C(=O)OCC(=O)N(CC(C)C)C2CCS(=O)(=O)C2)cc(OC)c1C (stereo unspecified) the results were EPAC1 agonist -4.8%, EPAC2 antag 5.3%, EPAC2 ag -8.5%, B2AR arrestin -1.1% and EPAC1 antag -6.1%.
`O=C(Nc1ccc(Oc2ccccc2)cc1)c1csc([C@@H]2C[C@H](O)[C@@H](CO)O2)n1` gave EPAC1 agonist -5.7%, EPAC2 antag -9.8%, EPAC2 ag 14.3% and EPAC1 antag -12.7%.
`C1=C(c2ccc(-c3ccccc3)cc2)Nc2ncnn2C1c1ccco1` (stereo unspecified) gave EPAC1 agonist 89.1µM*, EPAC2 antag 116.0%, EPAC2 ag 100µM*, B2AR arrestin 0.5% and EPAC1 antag 11.1%.
Screening CCN(CC)C(=S)SSC(=S)N(CC)CC returned EPAC1 agonist -17.7%, EPAC2 antag -1.7%, EPAC2 ag 6.6%, B2AR arrestin 0.651µM* and EPAC1 antag 11.9%.
CCOc1cc(/C=C(\C#N)C(=O)Nc2cccc(C(=O)O)c2)cc(Br)c1OC(=O)c1ccc(OC)cc1 was read as EPAC1 agonist 9.3%, EPAC2 antag 50.1µM*, EPAC2 ag -2.0%, B2AR arrestin -0.4% and EPAC1 antag inconclusive.
`Cc1cc(=O)n2[nH]c(C)c(-c3ccccc3)c2n1` gave EPAC1 agonist -2.0%, EPAC2 antag 5.7%, EPAC2 ag 1.6%, B2AR arrestin 0.1% and EPAC1 antag 3.1%.
COC(=O)c1cc(C(=O)c2ccccc2)n2c(=O)/c(=C\N(C)C)sc12 was read as EPAC1 agonist 5.4%, EPAC2 antag -0.9%, EPAC2 ag 19.3%, B2AR arrestin 0.4% and EPAC1 antag -24.7%.
`CC1=NN(c2ccccc2)C(=O)/C1=C\c1c(C)[nH]n(-c2ccccc2)c1=O` gave EPAC1 agonist 9.2%, EPAC2 antag -2.1%, EPAC2 ag -3.9%, B2AR arrestin -0.7% and EPAC1 antag 12.6%.
Screening O=C(c1cccc(-n2cccc2)c1)N1CCN(S(=O)(=O)c2ccccc2)CC1 returned EPAC1 agonist 12.5%, EPAC2 antag -4.9%, EPAC2 ag 6.9%, B2AR arrestin -0.2% and EPAC1 antag 79.4µM*.
`CCCCCCc1cc2cc(C(N)=O)c(=N)oc2cc1O` gave B2AR arrestin 0.1%.
Screening C=CCN=c1scc(-c2ccco2)n1/N=C/c1ccc(O)c(O)c1O returned EPAC1 agonist 20.4%, EPAC2 antag -20.0%, EPAC2 ag 1.5%, B2AR arrestin 0.0% and EPAC1 antag 56.2µM*.
For NS(=O)(=O)c1cc(C(=O)NC2CCSc3ccccc32)ccc1Cl (stereo unspecified) the results were EPAC1 agonist -10.7%, EPAC2 antag 35.5µM*, EPAC2 ag -5.0%, B2AR arrestin -0.3% and EPAC1 antag 28.2µM*.
Screening COc1ccc(CNC(=O)c2cn(Cc3ccc(S(=O)(=O)N(C)C)cc3)c(=O)s2)cc1 returned EPAC1 agonist 9.4%, EPAC2 antag 9.3%, EPAC2 ag 11.4% and EPAC1 antag inconclusive.
Screening CCNC(=S)N/N=C(\C)c1ccc(Cl)s1 returned EPAC1 agonist 0.2%, EPAC2 antag 16.1%, EPAC2 ag -5.3%, B2AR arrestin -1.4% and EPAC1 antag -16.5%.
COC(=O)c1[nH]c2cc(C)ccc2c1NC(=O)CN1CCCc2ccccc21 was read as EPAC1 agonist -10.6%, EPAC2 antag 0.0%, EPAC2 ag 7.94µM*, B2AR arrestin -0.5% and EPAC1 antag 4.8%.
Screening CN(C)c1ccc(/C=C/C(=O)c2cccc(Br)c2)cc1 returned EPAC1 agonist 100µM*, EPAC2 antag 56.2%, EPAC2 ag 100µM*, B2AR arrestin -0.6% and EPAC1 antag 68.0%.
`N#C/C(=C/C1=C(N2CCOCC2)C(=C/c2cccc([N+](=O)[O-])c2)/CC1)C(=O)Nc1ccccc1F` gave EPAC1 agonist -1.9%, EPAC2 antag 79.4µM*, EPAC2 ag -6.6% and EPAC1 antag 0.6%.
For N#Cc1cc(C(=O)c2cc(F)ccc2O)cn(-c2nccs2)c1=O the results were EPAC1 agonist inconclusive, EPAC2 antag 76.2%, EPAC2 ag 112µM*, B2AR arrestin -1.0% and EPAC1 antag 35.7%.
Clc1cccc(-c2ccc3nccn3c2)c1Cl was read as EPAC1 agonist 3.8%, EPAC2 antag inconclusive, EPAC2 ag 8.8% and EPAC1 antag -27.0%.
Screening COc1cccc(-c2cnc(C(O)c3cc(Cl)cc(Cl)c3)[nH]2)c1 (stereo unspecified) returned EPAC1 agonist -5.9%, EPAC2 antag -23.9%, EPAC2 ag 21.5% and EPAC1 antag -21.0%.
`CCn1cc(/C=C/c2cc[n+](C)cc2)c2ccccc21` gave EPAC1 agonist -7.4%, EPAC2 antag 44.9%, EPAC2 ag inconclusive, B2AR arrestin -0.8% and EPAC1 antag 5.6%.
CCCCCCCCN1C(=O)[C@H](CC(=O)NCc2ccc(OC)c(OC)c2)C[C@@]2(C(=O)OC)CCCCC=C12 was read as EPAC1 agonist -24.5%, EPAC2 antag 37.7µM*, EPAC2 ag -9.6% and EPAC1 antag -27.9%.
`CCCCCC(=O)Cc1cc(O)cc2c1C(=O)Oc1cc(O)c(C(=O)O)c(CCCCC)c1O2` gave EPAC1 agonist -10.3%, EPAC2 antag 15.8µM*, EPAC2 ag -9.0%, B2AR arrestin -0.5% and EPAC1 antag 39.8µM*.
CC1=NN(c2ccccc2)C(=O)/C1=C\c1ccc(Oc2ccc([N+](=O)[O-])cc2[N+](=O)[O-])cc1 was read as EPAC1 agonist 11.4%, EPAC2 antag 2.4%, EPAC2 ag 2.7%, B2AR arrestin 2.7% and EPAC1 antag 79.4µM*.
